GRP78 ERSR act = inducers of ER stress response in human glioma cells | U87-MG GRP78 promoter luciferase reporter, 16 h | 420,000 tested, 0.02% active | Potency, µM, without a hit: at the highest dose activation, usual class: activators; active = well fitted activation curve with a large enough effect; inconclusive = small, poorly fitted or top-dose-only effect; inactive = no such curve, though single readings can be large or run the other way; note: potency is the fitted concentration of half-maximal effect; series mostly up to about 76 µM; % of control where 0% means no effect; nearly all actives have a fitted effect of over 35% in size
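Stably transfected U87-MG glioma cells carrying a GRP78-based luciferase sensor; 16 h compound incubation. Luminescence end-point read 10 min after Bright-Glo addition at room temperature.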
D1 agonist = agonists of human D1 dopamine receptor | P21728 | HEK293 T-REx D1 cells, calcium flux, agonist mode | activation, % at 2 µM | 360,000 tested, 1% active | AID 504660; note: 0% is about no effect
Target sequence (P21728 whole entry, looked up): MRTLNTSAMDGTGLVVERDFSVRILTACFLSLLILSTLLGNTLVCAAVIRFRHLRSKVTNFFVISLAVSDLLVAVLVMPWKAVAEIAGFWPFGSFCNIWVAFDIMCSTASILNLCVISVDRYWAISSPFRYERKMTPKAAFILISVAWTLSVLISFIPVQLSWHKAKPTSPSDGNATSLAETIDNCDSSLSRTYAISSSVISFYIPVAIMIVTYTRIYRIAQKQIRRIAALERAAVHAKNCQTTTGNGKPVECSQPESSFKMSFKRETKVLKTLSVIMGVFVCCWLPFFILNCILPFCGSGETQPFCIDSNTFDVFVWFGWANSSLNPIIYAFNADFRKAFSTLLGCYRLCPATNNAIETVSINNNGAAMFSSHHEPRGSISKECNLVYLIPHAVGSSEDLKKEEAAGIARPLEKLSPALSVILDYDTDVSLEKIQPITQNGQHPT
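Agonism was scored from calcium flux recorded over 180 s (1 read/s) after pintool compound addition, following a 10-cycle baseline. Cells were inducible force-coupled HEK293 TREx D1, plated overnight at 30 C and loaded with no-wash calcium dye.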
D1 PAM = enhances dopamine response at the human D1 receptor; HEK293 TREx D1 cells, calcium flux, dopamine EC20 potentiation; potentiation, % at 10 µM; 360,000 tested, 0.036% active; in the data active = potentiation above about 30%; note: 0% is about no effect
TRHR ag = activates the human TRH receptor | P34981 | TRHR cells, calcium flux fluo-8, FDSS agonist mode | activation, % at 2 µM | 360,000 tested, 0.18% active | AID 493084; note: 0% is about no effect
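In this calcium-flux screen, cells bearing human TRHR are dye-loaded with fluo-8, baselined for 10 cycles, then exposed to library compounds; positive kinetic calcium responses during the agonist phase mark hits, with TRH as control.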
D1 antag = antagonists of human D1 dopamine receptor | P21728 | HEK293 TREx D1 cells, calcium flux, dopamine EC80; hits give low values | activity change, negative = inhibition, % at 10 µM | 360,000 tested, 3.2% active | AID 504652; in the data active = activity change below about -30%; note: % is set by controls: 0 for no effect and ±100 for the full control effect
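Tetracycline-induced HEK293 T-REx cells with force-coupled D1 receptor were loaded with a no-wash calcium dye. Compound was added after a 10 s baseline and read kinetically for 180 s; EC80 dopamine was then added and calcium flux followed another 180 s.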
TRHR PAM = TRH receptor (human) allosteric enhancement. AID 493056. enhancement, % at 2 µM. P34981. TRHR cells, fluo-8 calcium fluorescence, EC20 TRH enhancement. 360,000 tested, 0.66% active; in the data active = enhancement above about 30%; note: 0% is about no effect
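TRHR-expressing cells loaded with fluo-8 calcium dye were read kinetically (ex 480/em 530) during compound addition, then stimulated with an EC20 of TRH (10 nM final). Enhancement of the Gq-mediated intracellular calcium response was scored.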
An asterisk follows results filed as active; ? = inconclusive; nt = no result shown; ! = repeats disagree. Only some compounds are listed: those with a hit (about 4% of all), similar ones and a draw of the others. Cut-off read from the data, not from the text of the source, unless noted: active = activation above about 30%; inactive = the rest.

SMILES | GRP78 ERSR act | D1 agonist | D1 PAM | TRHR ag | D1 antag | TRHR PAM
CC(C)C(=O)Nc1ccc(NC(=O)c2ccc([N+](=O)[O-])cc2Cl)cc1 | -4.4% | 3.3 | -3.5 | 0.8 | -59.4* | 4.5
CCOC(=O)COc1ccc(S(=O)(=O)Nc2ccc(C)cc2)cc1 | 1.5% | 44.7* | -12.9 | 2.7 | -15.1 | 3.3
COc1ccc2[nH]cc(C(O)CN3CCN(c4ccccc4)CC3)c2c1 (stereo not given) | nt | 6.4 | -2.0 | 3.0 | -1.3 | -3.5
CCC(/C=N/NC(=O)c1ccccc1F)CC | -0.5% | 3.9 | -8.7 | 0.4 | -37.2* | -0.6
COc1ccc(S(=O)(=O)N(C)CC(=O)NCCC2=CCCCC2)cc1 | -1.3% | 2.6 | -2.2 | -1.3 | -5.9 | 34.8*
CCc1oc(C(=O)OC)cc1CSC(=N)N | -3.6% | 5.2 | -7.2 | -0.8 | -22.9 | -3.1
CCn1nc(NC(=O)COC)c2cc3cccc(C)c3nc21 | 1.6% | 2.5 | -3.5 | -0.8 | -81.0* | 1.2
Fc1ccc(N2CCN(c3nc(CN4CCOCC4)nc4scc(-c5ccccc5)c34)CC2)cc1 | -2.4% | 4.5 | -2.4 | -0.5 | -45.9* | -7.5
COc1cc2c(cc1OC)C1O[C@](CCCCN3C(=O)c4ccccc4C3=O)(C2)Oc2cc(C)n(Cc3ccccc3)c(=O)c21 | nt | 0.3 | -3.3 | -0.5 | -3.6 | -0.8
CN(CCCN1c2ccccc2CCc2ccccc21)CC(=O)c1ccc(Cl)cc1 | -1.3% | nt | nt | nt | nt | nt
O=C(c1ccc(Br)cc1)N1CCN(Cc2ccccc2)CC1 | -2.6% | 1.2 | -30.4 | -0.2 | -57.0* | 4.1
O=C(CN1C(=O)C2C3CCC(C3)C2C1=O)OCC(=O)c1ccc(Br)cc1 (stereo not given) | -2.1% | 7.1 | -4.7 | 0.6 | -19.5 | 12.0
COc1ccccc1NC(=O)N1CCN(c2cc(-c3ccccc3)nc3ncnn23)CC1 | -1.6% | 0.0 | 2.0 | -0.6 | -54.4* | -1.2
Cc1cc2c(s1)c1cnn(Cc3ccccc3Cl)c(=O)c1n2C | nt | 1.0 | -2.5 | 1.4 | 13.8 | -1.7
COc1cc(/C=N/O)cc(Cl)c1OC | -0.5% | 88.7* | -0.5 | -0.2 | 38.4 | 0.4
Cc1[nH]nc2nc3c(c(OC(=O)c4ccccc4)c12)c(=O)n(C)c(=O)n3C | nt | -1.0 | nt | 0.3 | -38.5* | 7.0
COc1ccc(Cl)cc1NC(=O)CCN1C(=O)C2CC=CCC2C1=O (stereo not given) | -0.1% | 2.8 | -0.8 | -0.6 | 1.9 | 0.0
Cc1c(C)c2ccc(O)c(CN3CCN(C)CC3)c2oc1=O | 2.6% | 2.9 | -4.3 | 0.3 | 3.0 | 11.2
CC(C)(C)OC(=O)N1CCC(c2c(C(=O)Nc3ccc4c(c3)OCCO4)cnn2-c2ccc(Cl)cc2)CC1 | -6.3% | 3.7 | 2.6 | 1.1 | 17.7 | 4.3
O=C(c1ccc(Cn2cc(Br)cn2)cc1)N1CCN(c2ccccc2)CC1 | 0.7% | 5.5 | 4.0 | 1.2 | -8.9 | -3.5
O=C(NCCc1ccc(C(F)(F)F)cc1)C1CCC(=O)N(CCCN2CCCC2=O)C1 (stereo not given) | -0.1% | -0.1 | -8.8 | 0.0 | -40.5* | 4.6
Cc1cnc(-n2ncc(C(=O)NCc3ccncc3)c2C(C)C)nc1-c1ccc(F)cc1 | -3.7% | nt | nt | nt | nt | nt
Cc1ccc([N+](=O)[O-])c(OCCN2CCC(Cc3ccccc3)CC2)c1 | -8.3% | 26.8 | -12.9 | 2.7 | -55.0* | 3.7
O=C(NCc1ccco1)C(=O)NCC1OCCN1C(=O)c1ccc(Cl)cc1 (stereo not given) | -3.2% | 1.4 | 3.7 | 0.0 | 2.3 | 8.9
COC(=O)c1sc(-c2ccc(C(C)(C)C)cc2)cc1NC(=O)COCC(=O)O | 1.7% | 58.4* | -3.9 | 0.9 | -39.3* | -24.3
SMILES | GRP78 ERSR act | D1 agonist | D1 PAM | TRHR ag | D1 antag | TRHR PAM
O=C(Nc1ccc(Cl)cc1)c1cncs1 | 1.3% | 1.1 | -6.7 | -1.2 | -47.0* | 1.3
O=C(NC1CC2CCC(C1)N2Cc1ccco1)c1ccccc1 (stereo not given) | -3.2% | 1.5 | -25.3 | -0.1 | -39.7* | 7.3
O=C1C(=O)N(C2CCN(S(=O)(=O)c3ccc(F)cc3)CC2)CCN1Cc1ccccc1 | -2.1% | 3.1 | -0.5 | 0.1 | 24.0 | -2.5
COc1ccc(C2CC(c3ccc4ccccc4c3OC(C)=O)=NN2C(C)=O)cc1 (stereo not given) | 4.9% | 0.7 | -4.0 | -0.6 | 6.7 | -0.2
COc1ccc(C(=O)N2CCCC(Nc3ccc(F)c(F)c3)C2)c(OC)n1 (stereo not given) | 1.1% | -0.6 | 4.4 | -0.7 | -35.0* | -1.2
CCC(=O)c1c[nH]c(C(=O)N2CCOCC2)c1 | 10.5% | 0.5 | -6.8 | 0.4 | -36.9* | -5.7
O=C(NCCc1ccccc1)c1nc(-c2cccs2)no1 | 0.4% | 0.8 | -2.3 | -0.6 | -35.9* | -3.8
COc1ccccc1NC(=O)C(OC(=O)CNC(=O)c1ccccc1)c1ccccc1 (stereo not given) | nt | 0.3 | -5.2 | -1.8 | 21.1 | -4.9
CCCOc1ccc(-c2c(C(=O)N/N=C/C3CCCCC3)nnn2-c2nonc2N)cc1 | -6.2% | 2.2 | 0.0 | 1.0 | -3.3 | -1.0
CCOc1ccc(NC(=O)CN(C)C(=O)c2ccc(OCC3CCCO3)cc2)cc1OCC (stereo not given) | -2.9% | 1.4 | -10.2 | -0.2 | -42.3* | -0.3
COc1ccccc1CNC(=O)COC(=O)/C=C/c1ccc2c(c1)OCO2 | -0.1% | nt | nt | nt | nt | nt
CN1CC2=Cc3ccccc3OC23Oc2ccccc2C=C3C1 | -15.1% | 13.0 | -16.4 | 0.5 | -50.9* | 0.2
CC[C@H](C)[C@H](NC(=O)[C@H](CO)NC(=O)[C@H](CC(C)C)NC(=O)[C@@H]1CCCN1C(=O)[C@@H]1CCCN1C(=O)[C@H](CC(=O)O)NC(=O)[C@@H](N)CC(=O)O)C(=O)N[C@@H](CC(=O)O)C(=O)N[C@@H](CC(C)C)C(=O)N[C@H](C(=O)N[C@@H](Cc1ccccc1)C(=O)N[C@@H](Cc1cnc[nH]1)C(=O)N[C@@H](CC(C)C)C(=O)N[C@@H](CC(C)C)C(=O)N[C@@H](CCCNC(=N)N)C(=O)N[C@H](C(=O)N[C@@H](CC(C)C)C(=O)N[C@@H](CC(C)C)C(=O)N[C@@H](CCC(=O)O)C(=O)N[C@@H](CC(C)C)C(=O)N[C@@H](C)C(=O)N[C@@H](CCCNC(=N)N)C(=O)N[C@H](C(=O)N[C@@H](CCC(N)=O)C(=O)N[C@@H](CO)C(=O)N[C@@H](CCC(N)=O)C(=O)N[C@@H](CCCNC(=N)N)C(=O)N[C@@H](CCC(=O)O)C(=O)N[C@@H](CCCNC(=N)N)C(=O)N[C@@H](C)C(=O)N[C@@H](CCC(=O)O)C(=O)N[C@@H](CCC(N)=O)C(=O)N[C@@H](CC(N)=O)C(=O)N[C@@H](CCCNC(=N)N)C(=O)N[C@H](C(=O)N[C@H](C(=O)N[C@@H](Cc1ccccc1)C(=O)N[C@@H](CC(=O)O)C(=O)N[C@@H](CO)C(=O)N[C@H](C(N)=O)C(C)C)[C@@H](C)CC)[C@@H](C)CC)[C@@H](C)O)[C@@H](C)O)[C@@H](C)O | -8.9% | nt | nt | nt | nt | nt
Cc1ccccc1C(=O)Nc1nnc(S(=O)(=O)N2CCc3ccccc32)s1 | -0.6% | 4.1 | -4.7 | 0.4 | 5.4 | 12.6
COc1cc(OC)cc(C(=O)NC2CC3CCC(C2)N3C)c1 (stereo not given) | -0.6% | 1.0 | -13.7 | 0.5 | -54.4* | 0.5
N=c1sccn1CC(=O)Nc1cccc(Oc2ccccc2)c1 | -5.4% | 20.6 | -2.5 | 1.9 | 3.0 | 12.3
COc1ccc(C(=O)NC(=S)NNC(=O)[C@H]2C[C@@H]2c2ccccc2)cc1OC | -1.4% | 16.8 | -3.4 | 1.2 | -2.9 | 8.1
CCOC(=O)c1c(-c2ccccc2)csc1NC(=O)c1nc(S(=O)(=O)CC)ncc1Cl | -0.2% | 3.3 | -4.5 | 0.0 | -47.4* | -16.3
CC(C)(C)OC(=O)Cc1nnc(-c2cc3ccccc3[nH]2)s1 | nt | 1.7 | -0.3 | 1.0 | 8.2 | -2.6
CCOC(=O)C1=C(C)Nc2ncnn2C1c1cc(Br)ccc1F (stereo not given) | -0.2% | -0.5 | 2.8 | -0.5 | -32.8* | -0.5
N#Cc1nc(Nc2cc(F)cc(F)c2)nc(Nc2cc(F)cc(F)c2)n1 | nt | 2.1 | -2.3 | -1.9 | -20.2 | 6.8
CCc1ccccc1N1CC(c2nc3ccccc3n2CCCCOc2ccccc2OC)CC1=O (stereo not given) | -4.3% | 60.1* | 0.4 | 3.8 | -7.2 | -18.1

Bioassay records deposited in PubChem BioAssay by National Center for Advancing Translational Sciences (NCATS).
